The list is not random: actives were taken first. Their share in the collection is about 21%.
CHX counter: counter-screen for Shiga toxin inhibitors: cycloheximide protein synthesis inhibition; AID 2314; max response, %; cell reporter, cycloheximide protein synthesis inhibition counterscreen; actives 12% (n = 300,000); in the data active = max response mostly above about 13%, no sharp cut-off; inactive = mostly below about 14%; also: read at 38.3 µM for the half of the compounds with a filed dose; 0% is about no effect
Pf growth 48h: inhibits P. falciparum growth in the first generation, 48 h; P. falciparum luciferase growth in erythrocytes, 48 h; actives 5.9% (n = 310,000); Potency, µM (series often up to 28.7 µM), without a hit: at the highest dose activity change, negative = inhibition, actives largely listed as inhibitors; also: potency is read from the fitted curve at half-maximal effect; % is scaled to controls: 0 for no effect and ±100 for the full control effect
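In quantitative HTS format, infected erythrocytes bearing luciferase-reporter parasites were treated for a single generation at 37 C. Luminescence after adding detection reagent served as the growth measure.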
Shiga toxin inh: Shiga toxin inhibition; AID 2315; inhibition, % at 38.7 µM; actives 9.2% (n = 290,000); Vero cells, Shiga toxin protein synthesis inhibition reporter; in the data active = inhibition mostly above about 28%, no sharp cut-off; inactive = mostly below about 43%; also: 0% is about no effect
HCV inhibitor: inhibitors of hepatitis C virus infection; Huh7.5.1 HCVcc-Cre infection, luciferase reporter, 44 h; actives 3.4% (n = 340,000); AID 651820; Potency, µM (titrated, usually from 41.8 µM), for inactives: at the highest dose activity change, negative = inhibition, usual class: inhibitors; also: potency is read from the fitted curve at half-maximal effect; % is scaled to controls: 0 for no effect and ±100 for the full control effect
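1,000 cells/well; 4 h culture; + compound; + HCVcc-Cre (~0.5 moi); 44 h; luciferase substrate, RT 15 min; read 15 sec.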
AMA1-RON2 inh: AMA1-RON2 (P. falciparum) interaction inhibition | actives 0.2% (n = 360,000) | AID 720542 | Potency, µM (doses to about 58.2 µM), inactives show at the top dose activity change, negative = inhibition, hits mostly inhibitors | AlphaScreen AMA1-biotinylated RON2 peptide binding;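 also: potency is read from the fitted curve at half-maximal effect; 0% = vehicle wells and -100% = peptide control; nearly all actives have a fitted effect of over 45% in size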
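AMA1 (3D7) with his tag at 25 nM final met compounds first, then biotinylated RON2 peptide at 25 nM; detection used donor plus acceptor beads, 10 µg/mL apiece, read by AlphaScreen after 30 min at room temperature.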
Pf growth 96h: inhibits malaria parasite growth, 96 h; Potency, µM (highest dose often 28.7 µM), for inactives: at the top dose activity change, negative = inhibition, usual class: inhibitors; actives 6.9% (n = 320,000); AID 504834; P. falciparum luciferase reporter growth, 96 h; also: potency is read from the fitted curve at half-maximal effect; % is scaled to controls: 0 for no effect and ±100 for the full control effect
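Compounds incubated with erythrocytes infected by luciferase-expressing P. falciparum (2% hematocrit, 0.05% parasitemia final) for 96 hours, 37 C in 5% CO2. Growth inhibition scored as decreased luciferase luminescence.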
* hit, by the source's call; ? = inconclusive; · = no result shown; [ ] = another dose, or the depositor's remark. Unless noted, calls follow the shape of the dose curve; as a rule, active = well fitted curve in the direction sought with a large enough effect; inconclusive = small, poorly fitted or top-dose-only effect, or another doubt; inactive = no such curve, though single readings can be large; an effect the other way counts as inactive or inconclusive.

SMILES | CHX counter | Pf growth 48h | Shiga toxin inh | HCV inhibitor | AMA1-RON2 inh | Pf growth 96h
COc1ccc(-c2nc3c4ccccc4[nH]c(=O)n3n2)cc1 | 24* | -28% | 55* | -27% | ? | ?
CC(=O)Cn1nnc2sc(-c3ccccc3)cc2c1=O | 46* | 105% | 93* | -13% | 19% | 18%
CCCCn1c(=O)[nH]c(=O)c2c1nc(Cn1ncc(Cl)c(Cl)c1=O)n2CCC | -3 | ? | -12 | 10µM* | -12% | ?
Cc1ccc(SCCC(=O)N(C)CC(=O)Nc2c(C)cccc2C)cc1 | 3 | -20% | -11 | ? | 2% | ?
COc1cc(/C=N/NC(=O)Cc2ccccc2)ccc1Oc1ccc([N+](=O)[O-])cc1[N+](=O)[O-] | 2 | -28% | 11 | 14µM* | -10% | -2%
CC(=O)N1c2ccc(S(=O)(=O)NCC3CCC(C(=O)N4CC(C)CC(C)C4)CC3)cc2CC1C (centres undefined) | 13 | ? | -3 | 14µM* | -5% | ?
O=C(Nc1ccc(F)cc1)C(c1ccnc2ccccc12)N1CCN(c2cccc(C(F)(F)F)n2)CC1 (centres undefined) | · | · | · | · | 0% | ·
CCOCCn1c(COc2ccccc2)nc2ccccc21 | 12 | -21% | 53 | -15% | 2% | ·
c1ccc(SC23CCCCN(CCC2)[C@]32CO2)cc1 (some centres undefined) | · | · | · | · | 22% | ·
COc1ccc(Cl)cc1NC(=O)CSc1nnc(Cc2cccn2C)n1-c1ccc(F)cc1 | -5 | 13µM* | -14 | ? | -1% | ?
CN1CCN(C(=O)CCCN2C(=O)/C(=C/c3ccc(Cl)cc3)SC2=S)CC1 | · | ? | · | ? | -8% | 10µM*
O=C(CCCOc1ccccc1)Nc1ccncc1 | 6 | 10% | 33 | -2% | -13% | 1%
CC1=C(C(=O)Nc2ccccc2)C(c2ccncc2)C(C#N)=C(SCC(=O)NC(C)C)N1 (centres undefined) | -2 | 10µM* | -3 | -9% | -4% | 33%
CCN1CCN(c2nc(-c3ccccn3)nc3ccccc23)CC1 | 6 | ? | 26 | -24% | 19% | ?
COc1ccc(CC(=O)N2CCC(Nc3nc4ccccc4n3Cc3ccc(F)cc3)CC2)cc1 | -5 | 4.1µM* | -4 | ? | -27% | 9.3µM*
CC1(C)CC(=O)c2cc(C(=O)O)c(=O)n(-c3ccccc3)c2C1 | 0 | 9% | -10 | 12% | -3% | ·
CC(C)(C)NCC(O)(c1ccc(Cl)cc1)c1ccc(Cl)cc1 | 12 | ? | -14 | ? | -16% | ?
Cc1ccc(NC2c3ncccc3C(=O)N2c2ccccc2C)cc1C (centres undefined) | 22* | 43% | 72* | -11% | ? | 9%
Cc1occc1-c1nnc(SCC(=O)c2c(N)n(C3CC3)c(=O)[nH]c2=O)n1C | · | -29% | · | 19% | 25% | ?
Cc1ccccc1CN1CCN(C2CCC2)CC1CCO (centres undefined) | 1 | 1% | 19 | -8% | -9% | 15µM*
Cc1cc(C)c(-c2csc(NC(=O)/C=C/c3cccs3)n2)c(C)c1 | -5 | -20% | -10 | 10µM* | -1%[2.32 µM] | 12µM*
O=C(Nc1ccc(O)c(-c2nc3ccccc3s2)c1)C1=COCCO1 | -2 | 34% | 1 | 1% | 14% | 57%
COc1ccc(C2CC(c3ccccc3)Oc3c(C)ccc(C(C)C)c32)cc1 (centres undefined) | 1 | · | 13 | · | · | ·
CCC1CCCCN1CCCNC(=O)c1cn(CC)c2ccc(S(=O)(=O)N3CCc4ccccc4C3)cc2c1=O (centres undefined) | -4 | 26% | -24 | 13µM* | 10% | 22%
CCOC(=O)c1c(CC(C)C)csc1NC(=O)COC(=O)C1=NNC(=O)CC1 | · | 1% | · | ? | 20% | ?
SMILES | CHX counter | Pf growth 48h | Shiga toxin inh | HCV inhibitor | AMA1-RON2 inh | Pf growth 96h
CN(c1ccc(C(=O)N2CCOCC2)cc1[N+](=O)[O-])C1CCCCC1 | 48* | 55% | 95* | · | -10% | 205%
Cc1nn(-c2ccccc2)c2sc(C(=O)NC3CCCCC3)cc12 | 5 | ? | 18 | 2.5µM* | -7% | 5%
CCn1c(=O)c2sccc2n(CC(=O)NCCC2=CCCCC2)c1=O | -7 | -8% | 2 | 2% | -6% | 0%
CC(C)NC(=O)c1cc(C2CCCCN2S(=O)(=O)c2cccc3cccnc23)on1 (centres undefined) | · | · | · | · | 2% | ·
COC(=O)C1CCN(C(=O)c2ccc(OC)c(S(=O)(=O)N3CCCc4ccccc43)c2)CC1 | · | · | · | 13% | 3% | ·
COc1ccc(C(=O)C[n+]2cc(-c3ccc(OC)cc3)n3c2CCCC3)cc1 | 1 | 1.2µM* | -1 | -6% | 0% | 1.5µM*
CCN1CCN(c2ccc(S(=O)(=O)N3CCCCC3)cc2NC(=O)/C=C/c2ccc([N+](=O)[O-])cc2)CC1 | · | 2.1µM* | · | ? | -26% | 1.9µM*
Cc1ccc(S(=O)(=O)NCc2ccccc2)cc1C(=O)NCC(=O)Nc1c(C)cccc1C | · | · | · | · | -6% | ·
CCN(CC)S(=O)(=O)c1cc(NC(=O)C(C)OC(=O)c2[nH]c(C)c(C(C)=O)c2C)ccc1C (centres undefined) | 2 | 3.7µM* | -6 | ? | -10% | ?
Cc1ccc(OCC(=O)Nc2sc3c(c2C#N)CCC3)cc1 | 53* | 117% | 122* | -12% | 3% | 58%
Cc1cc(N2CCOCC2)nc(SCC(=O)c2ccc(Cl)cc2)n1 | -3 | ? | -16 | -24% | 3% | ?
O=C(CCn1c(=O)sc2ccccc21)Nc1nccs1 | 33* | · | 40 | 2% | -6% | 128%
CCc1ccc(NC(=O)c2noc3c2CCCCC3)cc1 | 23* | 135% | 85* | 10% | -6% | 3.7µM*
COc1ccc(CC2=CC(=O)c3ccccc3C2=O)cc1 | 56* | ? | 123* | 22µM* | ? | 6%
O=C(CCOc1ccccc1)Nc1ccnn1C1CCN(C(=O)CCC(F)(F)F)CC1 | 23* | ? | 25 | 13% | 1% | 12µM*
COc1cc(NC(=O)c2cccc(S(=O)(=O)N3CCCCC3)c2)cc(OC)c1OC | · | · | · | ? | -17% | ·
COc1ccc(Nc2nnc(SCC(=O)NC3CC3)s2)cc1 | · | -21% | · | -18% | -6% | ?
C=CC[n+]1c(-c2ccc(C)cc2)csc1Nc1ccc(NC(C)=O)cc1 | -5 | ? | -17 | -27% | -17% | 0%

Screening data (PubChem)
